Results: PubChem BioAssay AID588397 (National Center for Advancing Translational Sciences (NCATS), 2011)
Hit rate of the full screen: of about 1,300 compounds, about 1,000 (77%) were called active. About 7% were inconclusive and are not listed. Calls follow the shape of the dose curve; as a rule, active = well fitted inhibition curve with a large enough effect; inconclusive = small, poorly fitted or top-dose-only effect; inactive = no such curve, though single readings can be large or run the other way. The set was probably picked from earlier hits. The list shows a part of the results.

Experiment: qHTS of small molecules that selectively kill Giardia lamblia: Hit Validation.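 Also: viability measured as ATP content by luminescence so killing lowers signal; nearly all actives have a fitted effect of over 65% in size.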
Settings: Giardia lamblia trophozoite viability, dose-response; series mostly up to 38.3 µM
In short: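 Giardia trophozoites, 100 cells per well, were exposed to compounds for 48 hrs at 37 deg C under anaerobic conditions; viability was then read as ATP content by bioluminescence after 15-30 min at room temperature.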
Potency is read from the fitted curve at half-maximal effect.

SMILES	Potency
COC(=O)C1=C(C)N(C)C(=O)NC1c1ccc([N+](=O)[O-])o1 (centres undefined)	460 nM (active)
Cc1ccc(C(=O)NC(=O)OCCn2c(C)cnc2[N+](=O)[O-])cc1	183 nM (active)
Cc1ccc(S(=O)(=O)Nc2ccc(C(OC(=O)c3ccccc3[N+](=O)[O-])(C(F)(F)F)C(F)(F)F)cc2)cc1	3650 nM (active)
Cc1cc(C)cc(N=c2c([N+](=O)[O-])nn(-c3ccc(Cl)cc3)n2O)c1	1300 nM (active)
CN(C)c1ccc(/C=C/c2ccc3cc(N)ccc3n2)cc1	183 nM (active)
COc1cc2c(cc1OC)CN(Cc1cc(=O)oc3c(C)c(C)ccc13)CC2	inactive
CC1(C(=O)N/N=C/c2ccc([N+](=O)[O-])o2)CC1(Br)Br (centres undefined)	650 nM (active)
O=C(CNc1ccccc1)N/N=C/c1ccc([N+](=O)[O-])o1	1030 nM (active)
COc1cc(N=Nc2c(C)n(C)n(-c3ccccc3)c2=O)ccc1N	2310 nM (active)
Cc1ccccc1N1CCN(Cc2ccc([N+](=O)[O-])o2)CC1	1160 nM (active)
O=C(/C=C/c1ccc(O)c([N+](=O)[O-])c1)c1ccc2ccccc2c1	2050 nM (active)
Cc1c(N=Nc2ccc(O)cc2)c(=O)n(-c2ccccc2)n1C	5160 nM (active)
Cc1cccnc1NC(=O)c1ccc([N+](=O)[O-])o1	918 nM (active)
Cc1cc(C)cc(N=c2c([N+](=O)[O-])nn(-c3cccc(Cl)c3)n2O)c1	3260 nM (active)
O=C(Nc1ccc(Br)cn1)c1ccc([N+](=O)[O-])o1	1630 nM (active)
c1ccc2nc3c(cc2c1)CCCC3	10300 nM (active)
O=[N+]([O-])C(/C=C(/Cl)[N+](=O)[O-])=C(N1CCCCC1)N1CCCCC1	1160 nM (active)
Cc1cnc([N+](=O)[O-])n1CCOC(=O)NC(=O)c1ccccc1	918 nM (active)
CCCc1ccc(-c2cc(C(=O)N/N=C/c3ccc([N+](=O)[O-])o3)c3ccccc3n2)cc1	1630 nM (active)
CC(OC(=O)c1ccc(Cl)nc1)C(=O)NC1CCCC1 (centres undefined)	inactive
O=[N+]([O-])c1ccc(O/N=[N+](\[O-])N2CCCCC2)c([N+](=O)[O-])c1	5160 nM (active)
CCOC(=O)Cc1csc(SCC(=O)NC2CCCCC2)n1	inactive
Cc1c(Cl)cccc1N=c1c([N+](=O)[O-])nn(-c2ccccc2)n1O	516 nM (active)

SMILES	Potency
Cc1ccc(-c2c(C(=O)N/N=C/C3CC=CCC3)nnn2-c2nonc2N)cc1 (centres undefined)	inactive
COc1cc(/C=C2\SC(=O)N(Cc3ccc(Cl)cc3)C2=O)cc([N+](=O)[O-])c1O	1630 nM (active)
Cc1cccc(NC(=O)CN2C(=O)S/C(=C\c3ccc(O)c([N+](=O)[O-])c3)C2=O)c1	1300 nM (active)
COc1ccc(NC(=O)OCCn2c([N+](=O)[O-])cnc2C)cc1	650 nM (active)
O=[n+]1c2c(n([O-])c3cc(Cl)ccc31)CCCC2	4600 nM (active)
COc1ccc(/C=C/c2ccc3ccccc3n2)c(OC)c1	2310 nM (active)
COc1ccc(CN2C(=O)C(CC(C)C)Nc3ncnc(N4CCCCC4)c32)cc1 (centres undefined)	inactive
CC(=O)OCON[N+]([O-])=NC(C)C	918 nM (active)
O=C(Nc1ccc(N2CCOCC2)c(Cl)c1)c1ccc([N+](=O)[O-])o1	729 nM (active)
Cc1ccc(-c2cc(C(=O)N/N=C/c3ccc([N+](=O)[O-])o3)c3ccccc3n2)o1	1030 nM (active)
CC(C)(C)C1C/C(=C/c2ccccn2)C(=O)/C(=C/c2ccccn2)C1 (centres undefined)	6500 nM (active)
CSCCC(NC(=O)c1ccco1)C(=O)OCc1cc([N+](=O)[O-])cc2c1OCOC2 (centres undefined)	4600 nM (active)
CN(C)c1ccc(/C=C/c2ccc3ccccc3[n+]2[O-])cc1	1030 nM (active)
CCNc1ccc(N=Nc2c(C)n(C)n(-c3ccccc3)c2=O)cc1	729 nM (active)
O=C(CNc1cccc([N+](=O)[O-])c1)N/N=C/c1ccc([N+](=O)[O-])o1	516 nM (active)
O=[N+]([O-])c1cccc(/C=C/c2nc[nH]c2[N+](=O)[O-])c1	2050 nM (active)
NCCCn1c(C(=O)c2cc(Cl)c(N)c(Cl)c2)c2ccc(C(F)(F)F)cc2[n+]1[O-]	1450 nM (active)
O=C(N/N=C\c1ccc([N+](=O)[O-])s1)C1COc2ccccc2O1 (centres undefined)	4100 nM (active)
C=CCOC(=O)C1=C(C)NC(=O)NC1c1ccc(O)cc1 (centres undefined)	inactive
Cc1cnc([N+](=O)[O-])n1CCOC(=O)c1cccc(F)c1	1160 nM (active)
CN1C2=CC=CC=CC2=[N+](C)C12C([N+](=O)[O-])=CC(=[N+]([O-])[O-])C=C2[N+](=O)[O-] (centres undefined)	206 nM (active)
Cc1ccc(C(=O)c2c3ccc(C(F)(F)F)cc3[n+]([O-])n2CCCN)cc1	1030 nM (active)
COc1ccc(-n2c(C)cc(C(=O)COc3ccc(C)nc3[N+](=O)[O-])c2C)cc1	1830 nM (active)

SMILES	Potency
COCc1ccc(C(=O)N2CCCC(C(=O)c3ccc(Cl)cc3C)C2)o1 (centres undefined)	inactive
CC(=NN1CC(=O)NC1=O)c1ccc([N+](=O)[O-])o1	1450 nM (active)
O=C(O)C1CCCN1S(=O)(=O)c1ccc(Br)cc1 (centres undefined)	inactive
COc1cc(/C=C2\SC(=O)N(Cc3ccc(F)cc3)C2=O)cc([N+](=O)[O-])c1O	1830 nM (active)
Cc1nn(CCCC(=O)Nc2c(F)cc(F)cc2Br)c(C)c1[N+](=O)[O-]	inactive
Cc1cnc([N+](=O)[O-])n1CCOC(=O)NC(=O)c1c(F)cccc1F	1300 nM (active)
O=C(Nc1ccccc1N1CCOCC1)c1ccc([N+](=O)[O-])s1	2050 nM (active)
CCn1nnc(NC(=O)c2ccc(C(C)(C)C)cc2)n1	7290 nM (active)
CCC(C(=O)OC)n1c(-c2ccccc2)nc2ccccc2c1=O (centres undefined)	inactive
Cc1cc(C(=O)COc2cccnc2[N+](=O)[O-])c(C)n1-c1ccccc1F	1160 nM (active)
O=C(N/N=C/c1ccc([N+](=O)[O-])o1)c1ccc2c(c1)OCO2	818 nM (active)
O=C(N/N=C/c1ccc([N+](=O)[O-])o1)c1cc(-c2ccc(-c3ccccc3)cc2)nc2ccccc12	1030 nM (active)
NC(=O)C1CCN(c2cc(Cl)ccc2[N+](=O)[O-])CC1	8180 nM (active)
Cc1cc(C(=O)N/N=C/c2ccc([N+](=O)[O-])o2)c(C)o1	579 nM (active)
Cc1ccc2nccnc2c1	1300 nM (active)
CCN(CC)C(=O)CSc1nnc2nnc3cc(Cl)ccc3n12	1300 nM (active)
O=[N+]([O-])c1[nH]cnc1/C=C/c1ccccc1	1830 nM (active)
O=C1NC(=S)S/C1=C\C=C\c1ccc([N+](=O)[O-])o1	326 nM (active)
O=C(Nc1ccccn1)c1ccc([N+](=O)[O-])o1	1630 nM (active)
Cc1cnc([N+](=O)[O-])n1CCOC(=O)NC(=O)c1cccc(F)c1	650 nM (active)
CN(C)CCCN(C(=O)c1cc2cc([N+](=O)[O-])ccc2s1)c1nc2cc3c(cc2s1)OCCO3	1630 nM (active)
CC(C)(C)c1ccc2c(c1)OC(C(=O)N/N=C/c1ccc([N+](=O)[O-])o1)CO2 (centres undefined)	818 nM (active)
C/C(=N\NC(=O)COc1ccc(C)cc1Br)c1cc([N+](=O)[O-])cs1	1630 nM (active)

SMILES	Potency
[O-][n+]1c2ccccc2c2n1CCN=C2c1ccc(Cl)cc1	290 nM (active)
O=[N+]([O-])C(/C=C(\Cl)[N+](=O)[O-])=C(N1CCCCC1)N1CCCCC1	516 nM (active)
Cc1cnc([N+](=O)[O-])n1CCOC(=O)NC(=O)c1ccc(C(F)(F)F)cc1	259 nM (active)
COc1ccc(C(=O)NC2CCN(S(=O)(=O)c3ccc(F)cc3)CC2)cc1	inactive
CC(=O)Oc1ccc2c(=O)c(Oc3ccccc3[N+](=O)[O-])coc2c1	3260 nM (active)
COc1ccc(Cc2noc(CN(C)Cc3ccc(-n4cccn4)cc3)n2)cc1OC	inactive
O=[N+]([O-])c1ccc(-c2ccn[nH]2)o1	51.6 nM (active)
O=C(N/N=C/c1ccc([N+](=O)[O-])o1)c1cc(-c2cccc(Br)c2)nc2ccccc12	1160 nM (active)
COc1ccc(/C=C/c2ccc3ccccc3n2)cc1OC	4600 nM (active)
O=C(N/N=C/c1cc2c(cc1[N+](=O)[O-])OCO2)c1ccccn1	7290 nM (active)
Cc1cc(C(=O)COC(=O)c2cccc(NS(C)(=O)=O)c2)c(C)n1CC1CCCO1 (centres undefined)	4100 nM (active)
Cc1ccc(C2=NCCn3c2c2ccccc2[n+]3[O-])cc1	146 nM (active)
O=C1/C(=C/c2ccncc2)CCC/C1=C\c1ccncc1	18300 nM (active)
O=c1c2ccccc2sc2ccc(C#CC3(O)CCCCC3)cc12	650 nM (active)
O=C(COc1cccnc1[N+](=O)[O-])c1c[nH]c2ccccc12	5160 nM (active)
CC1C/C(=C/c2ccncc2)C(=O)/C(=C/c2ccncc2)C1 (centres undefined)	11600 nM (active)
Cc1cc(C(=O)COc2cccnc2[N+](=O)[O-])c(C)n1-c1ccccc1	365 nM (active)
O=C(Nc1ncc([N+](=O)[O-])s1)C1COc2ccccc2O1 (centres undefined)	290 nM (active)
CCOC(=O)c1nnn(-c2ccc([N+](=O)[O-])cc2[N+](=O)[O-])c1C	8180 nM (active)
Cc1onc(NC(=O)c2ccc([N+](=O)[O-])o2)c1Br	1630 nM (active)
